A3A deaminase = human APOBEC3A DNA deaminase inhibition. 330,000 tested, 0.41% active. recombinant A3A, FAM/TAMRA ssDNA deamination fluorescence. P31941. inhibition, % at 20 µM;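 active = at least 40% inhibition at 20 µM here, with at most 30% in a related deaminase screen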
Target sequence (P31941 whole entry, looked up): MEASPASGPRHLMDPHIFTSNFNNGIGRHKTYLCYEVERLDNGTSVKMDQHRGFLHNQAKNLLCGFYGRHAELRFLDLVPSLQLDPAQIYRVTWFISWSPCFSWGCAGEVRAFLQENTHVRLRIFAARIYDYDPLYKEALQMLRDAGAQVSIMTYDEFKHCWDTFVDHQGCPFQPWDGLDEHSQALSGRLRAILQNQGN
CTSL1 counter = counter-screen for PFM18AAP inhibitors: inhibitors of F. hepatica cathepsin L1 | inhibition, % at 5.96 µM | recombinant F. hepatica cathepsin L1, Z-Leu-Arg-MCA fluorescence | 300,000 tested, 0.49% active;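 active = inhibition above the mean of all tested compounds plus 3 SD, set per screening campaign, cut at about 17% in these data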
sPLA2-III inh = Blocks human group III sPLA2 activity | Q9NZ20 | QFRET BODIPY PC-A2 liposome hydrolysis, fluorescence | inhibition, % at 12.2 µM | 370,000 tested, 0.56% active;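 active = inhibition above mean plus 3 SD of compounds lying within the high and low control bounds, cut at about 19% in these data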
A3G deaminase = blocks human APOBEC3G single-stranded DNA deamination. 330,000 tested, 0.28% active. inhibition, % at 20 µM. recombinant A3G, ssDNA deamination FAM/TAMRA fluorescence;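 active = inhibition of at least 40% at 20 µM, with no more than 30% in the related APOBEC3A deaminase screen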
Target sequence (Q9HC16 whole entry, looked up): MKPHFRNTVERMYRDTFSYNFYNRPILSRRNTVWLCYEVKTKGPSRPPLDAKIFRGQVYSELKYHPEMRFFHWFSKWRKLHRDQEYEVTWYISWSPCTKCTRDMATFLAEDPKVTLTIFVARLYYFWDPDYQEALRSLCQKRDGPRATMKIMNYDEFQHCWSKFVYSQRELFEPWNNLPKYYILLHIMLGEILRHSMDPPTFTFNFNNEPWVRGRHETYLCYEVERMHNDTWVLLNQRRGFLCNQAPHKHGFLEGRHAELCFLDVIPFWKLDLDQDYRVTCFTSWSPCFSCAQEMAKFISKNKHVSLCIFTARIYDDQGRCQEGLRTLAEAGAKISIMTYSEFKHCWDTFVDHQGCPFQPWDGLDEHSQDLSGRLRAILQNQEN
NALP1 inh = blocks the NALP1 inflammasome reconstituted in yeast; S. cerevisiae NALP1/ASC/caspase-1 growth, X-gal OD620, 72 h; inhibition, % at 10 µM; 280,000 tested, 0.61% active; AID 2071; in the data active = inhibition mostly above about 24%, no sharp cut-off; inactive = mostly below about 32%
Of the large screens only hits and unclear results are named; the others gave an inactive call; ! = not confirmed by another sample. Most compounds without a hit are left out; they make up all but 2% or so of the library.

O=C1CCC[C@H]2C[C@H](NCc3ccc(Cl)cc3)CC[C@]23CCCN13	none (no result: A3A deaminase, CTSL1 counter, A3G deaminase, NALP1 inh)
C/C(CCC1CC(C)OC1=O)=N\NC(N)=S (stereo not given)	none
CN(C)CC(CCC(CN(C)C)C(=O)c1ccccc1)C(=O)c1ccccc1 (stereo not given)	NALP1 inh 26.3 (no result: A3A deaminase, CTSL1 counter, sPLA2-III inh, A3G deaminase)
O=[N+]([O-])c1ccc(N=Nc2c(Cl)cc(O)cc2Cl)cc1	NALP1 inh 99 (no result: A3A deaminase, A3G deaminase)
CC1CC(C)CN(S(=O)(=O)c2ccc(NC(=S)NC(=O)c3ccccc3)cc2)C1 (stereo not given)	CTSL1 counter 18.9
Cc1cc(S(=O)(=O)Nc2cc(C)c(O)c(C)c2)c(C)s1	NALP1 inh 40.0
COc1cc(-c2ccccc2)nc(N)n1	none (no result: sPLA2-III inh)
CC1=NNC(=O)/C1=C\c1cn(-c2ccccc2)nc1-c1cccs1	NALP1 inh 65
O=c1[nH]c(CN2CCOCC2)nc2ccccc12	NALP1 inh 24
COc1cccc2cc(C(=O)NCCc3ccccc3)oc12	none
O=C(COC(=O)c1ccc([N+](=O)[O-])s1)Nc1ncc(C(F)(F)F)cc1Cl	CTSL1 counter 34.0
COc1ccc(NC(=O)c2nnn(CC(=O)Nc3ccccc3OC)c2N)c(OC)c1	none
COC(=O)[C@]12C[C@H](CC(=O)NCCCN3CCCC3=O)C(=O)N(CCC3=CCCCC3)C1=C[C@H](C(C)C)O[C@@H]2C1CC1	none (no result: A3A deaminase, CTSL1 counter, A3G deaminase, NALP1 inh)
O=C(O)CCCCNCc1ccccc1	NALP1 inh 40.5
COc1ccc(C(=O)c2coc3c2C(=O)C(=O)c2ccccc2-3)cc1	none
CCn1cc(C(=O)N2CCN(Cc3ccc(C)cc3)CC2)c(=O)c2ccc(C)nc21	none (no result: A3A deaminase, CTSL1 counter, A3G deaminase, NALP1 inh)
CCn1c(N2CCC(C)CC2)nc2c1c(=O)n(C)c(=O)n2C	sPLA2-III inh 26
CN(C)c1ccc(NC(=O)c2cccc(N3C(=O)CCC3=O)c2)cc1	NALP1 inh 40
C=CCNc1nc(Nc2cc(Cl)ccc2OC)nc(OC)n1	NALP1 inh 25
CNC(=O)CSc1nnc(-c2cnccn2)n1C	NALP1 inh 26.0
CCN(C(=O)COC(=O)c1cc2c(s1)CCCCC2)C1CCS(=O)(=O)C1 (stereo not given)	none
COc1ccc(Oc2c(Cl)cnn(-c3ccc(C(C)C)c(C)c3)c2=O)cc1	none (no result: A3A deaminase, CTSL1 counter, A3G deaminase, NALP1 inh)
O=C(Nc1ccc(Cl)cc1)O[C@@H]1CC[C@@]23CCCN2C(=O)CCC[C@H]3C1	none (no result: A3A deaminase, CTSL1 counter, A3G deaminase, NALP1 inh)
Cc1c(NC(=O)COC(=O)CSc2ccc(C(N)=O)cc2[N+](=O)[O-])c(=O)n(-c2ccccc2)n1C	none
Cc1c(NCc2ccccc2O)c(=O)n(-c2ccccc2)n1C	NALP1 inh 38
CCc1cccc(NC(=O)c2cnn(-c3ccccc3)c2C)c1	none
CC/C(=N\NC(=O)Nc1ccccc1)c1ccccc1	none
COc1ccc(CC(=O)OCC(=O)Nc2cccc(Cl)c2)cc1	none
O=C(CNC(=O)C1CCCCC1)OCC(=O)c1ccc(Cl)s1	CTSL1 counter 18
O=C(Cc1ccccc1Cl)NC1(O)C(=O)c2ccccc2C1=O	CTSL1 counter 25.8
O=C(O)c1cccc(NC2=C(N3CCOCC3)C(=O)c3ccccc3C2=O)c1	CTSL1 counter 49.5
Cc1cc(C)cc(N2C(=O)CC(Sc3ccccc3C(=O)O)C2=O)c1 (stereo not given)	none
CCN1C(=NCCc2ccccn2)N[C@@H](c2cccc(C(F)(F)F)c2)C(C(=O)OC)=C1C	none (no result: CTSL1 counter, NALP1 inh)
N#CCc1ccc(OC[C@@H](O)CN2CCC(C(O)(c3ccccc3)c3ccccc3)CC2)cc1	none (no result: A3A deaminase, CTSL1 counter, A3G deaminase, NALP1 inh)
O=C(NCc1cccs1)C1CCCN(S(=O)(=O)c2ccccc2)C1 (stereo not given)	none (no result: A3A deaminase, CTSL1 counter, A3G deaminase, NALP1 inh)
CCOc1nc(NCCO)nc(Nc2cc(Cl)ccc2OC)n1	none
CN1CCOc2cc(S(=O)(=O)Nc3ccc(F)cc3)ccc21	NALP1 inh 26
O=C(Cn1ncc2c1-c1ccccc1OC2)Nc1cccc(Cl)c1	NALP1 inh 38
COc1ccccc1-c1ccc([C@@H]2C[C@H]3[C@H](CON3C)CN2CC2CCCCC2)cc1	none (no result: A3A deaminase, CTSL1 counter, A3G deaminase, NALP1 inh)
c1cnc2c(c1)ccc1cccnc12	NALP1 inh 54!
O=C1CCn2c1c(O)c1ccccc1c2=O	none (no result: A3A deaminase, CTSL1 counter, A3G deaminase, NALP1 inh)
Cc1cc(C(=O)c2ccccc2)c(NC(=O)CCl)s1	CTSL1 counter 17.9
Cc1cc(C)c2c(c1)/C(=N/NS(=O)(=O)c1ccc(Br)cc1)CCC2	NALP1 inh 38
COc1ccc(CNC(=S)N/N=C/c2ccc(OC)c(OC)c2)cc1	none
O=C1c2ccccc2C(=O)c2c1oc(C(F)(F)F)c2C(=O)c1ccccc1	CTSL1 counter 26
C/C(CC1CC(COCCC(C)C)OC1=O)=N\NC(N)=S (stereo not given)	CTSL1 counter 20.8
Cc1cc(C)cc(Nc2nc3c([nH]2)c(=O)n(C)c(=O)n3C)c1	NALP1 inh 32
CC(=O)Nc1ccc(S(=O)(=O)/N=C2\C(=O)c3ccccc3C([O-])=C2n2cc[n+](-c3ccccn3)c2)cc1	CTSL1 counter 31.4
Cn1nc([N+](=O)[O-])nc1Sc1nnc(-c2ccccc2)o1	CTSL1 counter 63.4
CCN(CC)c1ccc(NC(=O)COC(=O)c2cccs2)cc1	NALP1 inh 36.3
CC(C)(C)C(=O)/C(=C\c1ccc([N+](=O)[O-])cc1)n1cncn1	NALP1 inh 55 (no result: sPLA2-III inh)
CN(Cc1ccno1)Cc1cn(Cc2ccccc2)nc1-c1ccc2c(c1)OCO2	NALP1 inh 29.4
Cc1cccn2c(=O)c(/C=C(\C#N)C(=O)NC3CCS(=O)(=O)C3)c(N3CCC(C)CC3)nc12 (stereo not given)	CTSL1 counter 17 (no result: NALP1 inh)
Cc1ccc(-n2c(Cl)c(Cl)nc(Cl)c2=O)cc1	NALP1 inh 124 (no result: A3A deaminase, sPLA2-III inh, A3G deaminase)
Cc1cc(C)cc(N(C(=O)c2csnn2)C(C(=O)NC(C)(C)C)c2cccnc2)c1 (stereo not given)	NALP1 inh 23
O=C1C(Cl)=C(N2CCOCC2)C(=O)N1c1ccccc1F	CTSL1 counter 30
COc1ccccc1NC(=S)NNC(=O)c1cc(C)n(C)n1	none
Cc1c(O)nc(SCC(=O)Nc2nccs2)n(-c2ccccc2F)c1=O	NALP1 inh 41 (no result: CTSL1 counter)
O=C(O[C@H]1CC[C@@]23CCCN2C(=O)CCC[C@H]3C1)N1CCOCC1	none (no result: A3A deaminase, CTSL1 counter, A3G deaminase, NALP1 inh)

Source: PubChem (several laboratories)
